Reference: the supplement of paper PMC11732987, “Enantioselective OTUD7B fragment discovery through chemoproteomics screening and high-throughput optimisation” (Communications Chemistry, 2025)

Target: USP14 (UniProt P54578)
Experiment: log2 ratio of Biotin-Ahx-Ub-VS probe labelling (fragment/DMSO); higher = less target engagement (more negative = stronger competition), active = hit call of the paper (q ≤ 0.05, log2 ratio ≤ -1)
Details: compound concentration: 200 uM; treatment time: 3 h
Method: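 Competitive ABPP in HEK293T cell lysate. Lysates were treated with each chloroacetamide fragment at 200 µM for 3 h, then with Biotin-Ahx-Ub-VS (0.5 µM, 1 h), NeutrAvidin-enriched and analysed by diaPASEF LC-MS/MS. Protein LFQ was median-normalised; average log2 ratio is fragment/DMSO from an unpaired t-test (n=3 treated, n=44 DMSO). Hits: q ≤ 0.05, log2 ratio ≤ -1, unique peptides ≥ 2.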

Chain of USP14 (P54578 whole entry, the tested form may be a part): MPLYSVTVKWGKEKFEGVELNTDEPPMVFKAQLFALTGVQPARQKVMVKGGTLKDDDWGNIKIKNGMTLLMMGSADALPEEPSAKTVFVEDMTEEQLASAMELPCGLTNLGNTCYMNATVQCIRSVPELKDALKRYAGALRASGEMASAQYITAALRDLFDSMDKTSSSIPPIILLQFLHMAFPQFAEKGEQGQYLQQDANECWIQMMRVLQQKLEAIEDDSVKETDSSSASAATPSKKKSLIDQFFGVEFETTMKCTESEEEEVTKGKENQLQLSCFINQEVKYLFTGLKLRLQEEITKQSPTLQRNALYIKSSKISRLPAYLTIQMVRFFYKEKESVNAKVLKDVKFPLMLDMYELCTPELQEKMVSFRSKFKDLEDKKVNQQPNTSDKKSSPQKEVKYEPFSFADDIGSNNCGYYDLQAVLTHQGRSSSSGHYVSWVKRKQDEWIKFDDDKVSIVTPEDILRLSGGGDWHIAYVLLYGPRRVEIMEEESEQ

Row | Compound | log2 ratio of Biotin-Ahx-Ub-VS probe labelling
1 | Cl.Cn1cnc2cc(CNC(=O)CCl)ccc21 | -0.222 (inactive)
2 | Cl.Cn1ncc2c1CC(NC(=O)CCl)CC2 (stereo not given) | 0.136 (inactive)
3 | O=C(CCl)Nc1cc(Cl)ccc1C(=O)O | 0.0912 (inactive)
4 | O=C(CCl)N1CCC(c2nc3ccccc3o2)CC1 | -0.483 (inactive)
5 | Cl.O=C(CCl)NCCc1ncc(F)cc1F | -0.31 (inactive)
6 | Cc1cc(C2CCCN2C(=O)CCl)nn1C.Cl (stereo not given) | -0.361 (inactive)
7 | CS(=O)(=O)c1ccc(NC(=O)CCl)cc1 | 0.0136 (inactive)
8 | CC(=O)C1CCCCN1C(=O)CCl (stereo not given) | -0.101 (inactive)
9 | O=C(CCl)Nc1nnc(CC(F)(F)F)o1 | -0.206 (inactive)
10 | CC(NC(=O)CCl)c1csc(-c2ccccc2)n1.Cl (stereo not given) | -0.367 (inactive)
11 | C/C(=C\CNC(=O)CCl)c1cnn(C)c1.Cl | -0.247 (inactive)
12 | O=C(CCl)NCCc1ccc2c(c1)OCCO2 | -0.579 (inactive)
13 | Cc1ccc(-c2nnc(C)[nH]2)c(NC(=O)CCl)c1 | -0.203 (inactive)
14 | COc1ccc(CN(C)C(=O)CCl)cc1 | -0.544 (inactive)
15 | O=C(CCl)N1CCc2ccccc2C(O)C1 (stereo not given) | -0.255 (inactive)
16 | CCCn1nccc1NC(=O)CCl | -0.663 (inactive)
17 | CCN(C(=O)CCl)C1CCCCC1 | -0.0238 (inactive)
18 | Cc1cc(NC(=O)CCl)n(-c2ccccc2)n1 | 0.0764 (inactive)
19 | O=C(CCl)N1CCc2[nH]c3ccccc3c2C1 | -1.05 (active)
20 | O=C(CCl)N1CCOC(c2cccc(F)c2)C1 (stereo not given) | -0.3 (inactive)

Row | Compound | log2 ratio of Biotin-Ahx-Ub-VS probe labelling
21 | N#Cc1ccc(Cl)cc1NC(=O)CCl | -0.283 (inactive)
22 | Cl.O=C(CCl)N1CCc2ncncc2C1 | -0.0964 (inactive)
23 | Cc1cccc2nc(CCNC(=O)CCl)cn12.Cl | -0.259 (inactive)
24 | Cl.O=C(CCl)NC1(c2ncccn2)CCC1 | 0.108 (inactive)
25 | O=C(CCl)Nc1cccc(C(=O)N2CCSCC2)c1 | -0.335 (inactive)
26 | O=C(CCl)Nc1ccccc1C(F)(F)F | -0.46 (inactive)
27 | CCN(Cc1ccc(C#N)cc1F)C(=O)CCl | -0.392 (inactive)
28 | O=C(CCl)NCc1cccc(F)c1 | -0.167 (inactive)
29 | O=C(O)C1Cc2ccccc2CN1C(=O)CCl (stereo not given) | -0.621 (inactive)
30 | Cc1ccc(N(CCC#N)C(=O)CCl)cc1C | -0.623 (inactive)
31 | O=C(CCl)NCc1cccc(N2CCCC2=O)c1 | -0.0996 (inactive)
32 | O=C(CCl)Nc1nc(-c2cccs2)cs1 | 0.15 (inactive)
33 | Cc1noc(N2CCN(C(=O)CCl)CC2)n1.Cl | 0.347 (inactive)
34 | N#Cc1cnn(-c2ccccc2)c1NC(=O)CCl | -0.345 (inactive)
35 | Cc1ccc(C(=O)NCCNC(=O)CCl)cc1 | -0.414 (inactive)
36 | CC(c1ccccc1)N(C)C(=O)CCl (stereo not given) | -0.237 (inactive)
37 | Cc1cccc(N2CCC(NC(=O)CCl)C2=O)c1 (stereo not given) | -0.345 (inactive)
38 | Cc1ccc(CNC(=O)CCl)nc1C.Cl | -0.372 (inactive)
39 | CCN(C(=O)CCl)C1CCS(=O)(=O)C1 (stereo not given) | -0.155 (inactive)
40 | Cc1cnc2[nH]cc(CCNC(=O)CCl)c2c1 | -0.111 (inactive)
